TGFb inhibitor: inhibitors of TGF-b signaling; AID 588855; Potency, µM (doses to about 46.1 µM), inactives show top-dose activity, negative = inhibition, most hits filed as inhibitors; 410,000 compounds, 1.2% hits; HepG2 CAGA-GFP TGF-b/SMAD3 reporter, GFP fluorescence, 18 h; TGF-beta stimulated, 500 pg/mL final; also: % is scaled to controls: 0 for no effect and ±100 for the full control effect; nearly all actives have a fitted effect of over 65% in size
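Cell-based qHTS in HEPG2 carrying a CAGA-GFP Smad reporter; compounds added before 500 pg/mL final TGF-beta, 18 h incubation at 37 degrees C, GFP fluorescence quantified per cell by imaging cytometry.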
S2 tox: viability counter-screen for ATXN expression inhibitors; S2 cells (HEK-293 line with an ATXN2-luciferase reporter) viability, CellTiter-Fluor protease fluorescence, 24 h; Potency, µM (top dose mostly 56.7 µM), hits mostly cytotoxic; 400,000 compounds, 0.49% hits; AID 651635; also: nearly all actives have a fitted effect of over 40% in size
HepG2 viability: kills HepG2 cells in TGF-b inhibitor counter-screen | HepG2 CAGA-GFP viability, ATP luminescence, 18 h | Potency, µM (highest dose often 46.1 µM), without a hit: top-dose activity change, negative = cytotoxicity, actives largely listed as cytotoxic | 410,000 compounds, 0.76% hits | AID 588856
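HepG2 CAGA-GFP cells (1000/well, DMEM with 1% FBS) received compound, then TGF-beta at 500 pg/mL final, and were incubated 18 hours at 37 degrees C. Viability was read by CellTiter-Glo luminescence. Media-only wells were set as complete cell-killing and DMSO as no toxicity.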
ATXN2 expr inh: inhibitors of ATXN2 expression. Potency, µM (top dose mostly 57 µM), without a hit: at the highest dose activity change, negative = inhibition, hits mostly inhibitors. HEK-293 ATXN2-luciferase reporter, luminescence, 24 h. 360,000 compounds, 0.72% hits. AID 1745845; also: % is scaled to controls: 0 for no effect and ±100 for the full control effect; nearly all actives have a fitted effect of over 55% in size
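qHTS (up to 57 uM final) was run with 24 h compound exposure of reporter cells at 37 °C. Each well was multiplexed: SteadyGlo luminescence measured ATXN2-luciferase expression after a fluorogenic Gly-Phe-AFC viability readout (25 uM final).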
* marks the source's active call; other numbers are inactive results; i = inactive; ? = inconclusive; . = not tested or not shown; ! = not active in a repeat; [ ] = another dose, or the depositor's remark. A selection: hits, their analogues and other compounds. The true share with any hit is near 2.3%. Calls follow the shape of the dose curve; as a rule, active = well fitted curve in the direction sought with a large enough effect; inconclusive = small, poorly fitted or top-dose-only effect, or another doubt; inactive = no such curve, though single readings can be large; an effect the other way counts as inactive or inconclusive. Potency is read from the fitted curve at half-maximal effect.

SMILES | TGFb inhibitor | S2 tox | HepG2 viability | ATXN2 expr inh
COc1ccccc1-c1ccnc(-n2ncc(C(=O)NCCc3cccnc3)c2C)n1 | . | i | . | .
CCOC(=O)c1c(-c2ccccc2)oc2ccc(O)c(CN(C)C)c12 | -2.1% | ? | -75.2% | -21.7%
Cc1ccc(S(=O)(=O)N[C@@H](Cc2ccccc2)C(=O)CCl)cc1 | ? | 31.6µM* | -94.3% | ?
O=C(O)C1=NC(C(=O)O)CC(C=CN2c3cc(O)c(OC4OC(CO)C(O)C(O)C4O)cc3CC2C(=O)O)=C1 (stereo not drawn) | . | . | . | 8.0%
O=C(Nc1cccc(Cl)c1)c1cccc(Oc2ccc([N+](=O)[O-])cc2Cl)c1 | 15.8µM* | ? | -29.2% | .
C[C@@H]1CN([C@@H](C)CO)S(=O)(=O)c2ccc(Br)cc2O[C@H]1CN(C)Cc1ccc(-c2ccccc2)cc1 | ? | ? | -63.3% | ?
Cc1cc2nc(-c3ccc(SCC(=O)N4CCc5ccccc54)nc3)[nH]c2cc1C | ? | 17.8µM* | -10.0% | ?
COC(=O)[C@@H]1[C@H]2SC(C)(C)[C@H](C(=O)OC)N2C(=O)N1Cc1cc2ccccc2n1S(=O)(=O)c1ccccc1 | 0.6% | . | 3.6% | .
Cc1nc(-c2ccccc2)sc1CCNS(=O)(=O)c1ccc(Br)cc1 | 11.2µM* | i | -42.6% | ?
O=C(c1ccc2c(=O)n(CCc3ccccc3)c(=O)[nH]c2c1)N1CCN(c2ccc(Cl)cc2)CC1 | 4.47µM* | ? | -19.6% | -19.7%
Cc1cc(C)cc(OCC(=O)N/N=C/c2ccc([N+](=O)[O-])o2)c1 | ? | ? | -95.7% | ?
CCCCCN(CCCOC)C(=O)C(CCC(=O)O)NC(=O)c1ccc(Cl)c(Cl)c1 (stereo not drawn) | . | i | . | 5.6%
COc1ccc(-c2cn[nH]c2-c2ccc(OCc3ccc(F)cc3)cc2O)cc1OC | 14.1µM* | ? | -30.4% | ?
Cc1ccc(-c2nn(CC(=O)NCc3cc(-c4nn(C)c(=O)c5ccccc45)ccc3C)c(=O)c3ccccc23)cc1 | -0.2% | 12.6µM* | 3.55µM* | 11.2µM*
Nc1c(C(=O)NCc2ccccc2)c2nc3ccccc3nc2n1-c1ccc2c(c1)OCO2 | 7.2% | i | 2.8% | 22.4µM*
CCOC(=O)c1cc(C)n(CC2CCC(C(=O)Nc3ccc(C(C)=O)cc3)CC2)c1C (stereo not drawn) | ? | . | -14.3% | .
CC[n+]1ccccc1/C=C1\Sc2ccc(C)cc2N1C | ? | ? | -64.3% | 3.98µM*
Nc1ccc(/C=C/c2nc3ccccc3s2)cc1 | -0.2% | . | -12.9% | .
CCN1CCCC1CNC(=O)c1cnn(-c2nccc(-c3cccs3)n2)c1C(C)C (stereo not drawn) | . | i | . | .
O=C(NC1CC1)c1ccc2nc(-c3ccco3)c(-c3ccco3)nc2c1 | -16.0% | . | -11.5% | .
COc1ccc(C)cc1-n1c(-c2ccc(Cl)cc2)cc2c1CC(C)(C)CC2=O | 0.3% | i | -14.6% | 0.4%
CCCCC[C@H](C)N1C[C@@H](COCc2ccccc2)Oc2cc(N3CC[C@@H](O)C3)ccc2S1(=O)=O | . | ? | . | -0.8%
Cc1cccc2c1-c1sc(C(=O)NCCCN3CCN(c4cccc(Cl)c4)CC3)cc1CO2 | 12.6µM* | ? | -86.2% | ?
COc1ccc(-c2cn3cc(C)ccc3n2)cc1F | ? | i | 15.8µM* | ?
CCOC(=O)c1ccc(N2C(=O)c3n[nH]c(-c4cccs4)c3C2c2ccc(OCC)cc2)cc1 (stereo not drawn) | 1.58µM* | ? | -63.8% | ?
SMILES | TGFb inhibitor | S2 tox | HepG2 viability | ATXN2 expr inh
CC(C)(C)OC[C@H](NC(=O)c1[nH]cnc1C(=O)Nc1ccccc1F)C(=O)OC(C)(C)C | ? | . | 20µM* | ?
COc1ccc(C(C(=O)NC2CCCCC2)N(C(=O)CCl)c2ccc(OC)cc2)cc1 (stereo not drawn) | ? | 3.98µM* | -22.6% | 3.55µM*
CN1CCN(c2ccc(S(=O)(=O)N3CCCCC3)cc2NC(=O)/C=C/c2ccc(Cl)c([N+](=O)[O-])c2)CC1 | ? | ? | -96.9% | 22.4µM*
CCCCOC(=O)CC(CC(=O)OCCCC)(OC(C)=O)C(=O)OCCCC | . | i | . | 4.1%
O=S1(=O)CCOC[C@H](c2ccccc2)N1Cc1ccc(F)cc1 | -22.5% | . | -15.3% | .
COc1cc(/C=C2\SC(=Nc3ccccc3)N(CCc3c[nH]c4ccccc34)C2=O)ccc1OC(C)C(=O)O (stereo not drawn) | -17.1% | i | -18.3% | -11.0%
Oc1ccc(Cl)c2cccnc12 | 7.08µM* | ? | 10µM* | 12.6µM*!
CC1=C(\C=C/C(C)=C/C=C\C(C)=C\C(=O)O)C(C)(C)CCC1 | . | i | . | .
CCCCCCCCN1C(=O)[C@H](CC(=O)N2CCN(C(=O)C3CC3)CC2)C[C@@]2(C(=O)OCC)CCCC=C12 | . | 14.1µM* | . | ?
CC1(C)Cc2c(C#N)c(N)sc(=S)c2CS1 | -7.1% | i | 3.55µM* | -16.6%
Cc1ccccc1-c1cnc(C(O)c2ccc(Cl)c(F)c2)[nH]1 (stereo not drawn) | -21.0% | i | 3.16µM* | 3.1%
O=C(Nc1ccccc1F)c1nc(S(=O)(=O)Cc2ccccc2F)ncc1Cl | 4.47µM* | 17.8µM* | 8.91µM* | ?
CC(=NNC(=S)N1CCCCCC1)c1cccc2cccnc12 | 2.24µM* | ? | 14.2% | ?
O=C(Nc1nccs1)c1ccc(S(=O)(=O)NCc2cccs2)cc1 | ? | i | 10µM* | 16.7%
COCCNC(=O)c1cc2sc3ccccc3c2s1 | 11.7% | i | -10.6% | 33.9%
CCCCCN(CCCCC)c1ccc(/C=C/c2ccnc3ccccc23)cc1 | -3.8% | . | -9.2% | .
O=C(O)c1ccccc1[O-].O=C(O)c1ccccc1[O-].[Zn+2] | . | i | . | .
Cc1cnc(SCc2ccccn2)nc1C1CCCN(Cc2ccsc2)C1 (stereo not drawn) | . | i | . | .
CCCN(Cc1cccs1)C(=O)Nc1ccc(OCC)cc1 | -5.9% | . | -14.6% | .
COc1cc2nc(N(C)C)c(CNC3CCOC(C)(C)C3)cc2c(OC)c1OC (stereo not drawn) | . | i | . | .

High-throughput results (PubChem)
